Screening data from PubChem.
Rows were chosen to be rich in hits. Some 19% of all compounds tested hit in one or more screens of this group.
RORg inh = qHTS for inhibitors of ROR gamma transcriptional activity. Nuclear receptor ROR-gamma (Mus musculus), P51450. Potency, µM (highest dose often 53.6 µM), most hits filed as inhibitors. Drosophila S2 Gal4-RORgamma UAS-luciferase reporter, 20 h. 5.4% of 310,000 active. AID 2551, 2010; further: nearly all actives have a fitted effect of over 60% in size
Target sequence (P51450 whole entry, looked up, the tested form may be a part): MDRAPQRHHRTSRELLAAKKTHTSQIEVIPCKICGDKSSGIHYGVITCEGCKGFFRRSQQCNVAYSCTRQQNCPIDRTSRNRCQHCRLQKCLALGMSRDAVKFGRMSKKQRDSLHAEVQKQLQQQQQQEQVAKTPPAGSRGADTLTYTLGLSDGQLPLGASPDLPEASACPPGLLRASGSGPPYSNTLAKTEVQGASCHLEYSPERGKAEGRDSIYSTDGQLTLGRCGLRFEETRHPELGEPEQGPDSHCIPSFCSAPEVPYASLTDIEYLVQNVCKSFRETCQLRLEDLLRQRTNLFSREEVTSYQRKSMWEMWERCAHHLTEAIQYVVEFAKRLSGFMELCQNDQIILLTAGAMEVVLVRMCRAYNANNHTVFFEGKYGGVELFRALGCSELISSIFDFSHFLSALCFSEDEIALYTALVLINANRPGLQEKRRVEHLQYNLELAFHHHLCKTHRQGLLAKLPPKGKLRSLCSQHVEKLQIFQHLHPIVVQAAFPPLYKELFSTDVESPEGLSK
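Stable Schneider cell line, Gal4 DNA-binding domain fused to ROR gamma, UAS-luciferase. Cmpd 1 hr RT → CuSO4 700 uM final → 20 hr RT → luciferase reagent 10 min → luminescence.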
DT40 TDP1 no CPT = qHTS for Inhibitors of human tyrosyl-DNA phosphodiesterase 1 (TDP1): qHTS in cells in absence of CPT | DT40 Tdp1-/- hTDP1 cells, no CPT, ATP luminescence, 48 h | Potency, µM (titrated, usually from 46.2 µM), most hits filed as inhibitors | 15% of 420,000 active | AID 686978, 2013; further: nearly all actives have a fitted effect of over 55% in size
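Stably hTDP1-transfected Tdp1-null chicken DT40 cells were treated with library compounds minus camptothecin and grown for at least 48 hr at 37 °C, after which cellular ATP was quantified by luminescence.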
TDP1 inh = qHTS Assay for Inhibitors of Tyrosyl-DNA Phosphodiesterase (TDP1). Potency, µM (highest dose often 130 µM), most hits filed as inhibitors. recombinant TDP1, AlphaScreen DNA substrate cleavage. Tyrosyl-DNA phosphodiesterase 1 (Homo sapiens), Q9NUW8. 0.28% of 350,000 active; further: nearly all actives have a fitted effect of over 40% in size
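E. coli-derived human Tdp1, 1 nM final. Cpd preinc 15 min RT; substrate 15 nM final, 5 min RT; AS bead mix 10 ug/ml final, 10 min RT. Signal loss = tyrosine-FITC cleavage. No-enzyme wells = max signal.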
VP16 counter = VP16 counterscreen qHTS for inhibitors of ROR gamma transcriptional activity | 3.5% of 310,000 active | Drosophila S2 Gal4-VP16 UAS-luciferase, luminescence, 20 h | Potency, µM (series often up to 53.6 µM), most hits filed as inhibitors | AID 2546, 2010;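 further: Gal4-VP16 expression switched on by copper sulfate through the metallothionein promoter; nearly all actives have a fitted effect of over 50% in size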
DT40 TDP1 CPT = qHTS for Inhibitors of human tyrosyl-DNA phosphodiesterase 1 (TDP1): qHTS in cells in presence of CPT; chicken DT40 Tdp1-/-;hTDP1 cells + 20 nM CPT, ATP luminescence, 48 h; Potency, µM (series often up to 46.2 µM), actives largely listed as inhibitors; 12% of 420,000 active; AID 686979, 2013; further: nearly all actives have a fitted effect of over 55% in size
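Chicken DT40 Tdp1-/- cells stably complemented with human TDP1 were seeded at 400 cells/well in medium containing 20 nM camptothecin, exposed to pin-transferred compounds, and grown at 37 °C for at least 48 hr. Viability was read as ATP luminescence.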
Large screens that a line does not name were inactive. The call rests on the fitted dose curve; in most records, active means well fitted curve in the direction sought with a large enough effect; inconclusive means small, poorly fitted or top-dose-only effect, or another doubt; inactive means no such curve, though single readings can be large; an effect the other way counts as inactive or inconclusive.

COc1ccc(-c2nc(CCNC(=O)c3cccs3)cs2)cc1OC	DT40 TDP1 no CPT 21µM, DT40 TDP1 CPT inconclusive (no result: RORg inh, VP16 counter)
CCCCNS(=O)(=O)c1ccc2c(c1)oc(=O)n2CC(=O)OCC	DT40 TDP1 no CPT inconclusive
Cc1[nH]cnc1CSCCN	none
CCCC(=O)N1CCCC(c2nc(-c3cccc(OC)c3)no2)C1 (configuration not stated)	DT40 TDP1 no CPT inconclusive, DT40 TDP1 CPT inconclusive
CC(C)COc1ccc(C(=O)Nc2ncn[nH]2)cc1	RORg inh 2.82µM, VP16 counter 3.55µM (no result: TDP1 inh)
COc1ccc(NC(=O)CSc2nc(C)cc(C)c2C(=O)Nc2ccccc2OC)cc1	DT40 TDP1 no CPT inconclusive, DT40 TDP1 CPT inconclusive (no result: RORg inh, VP16 counter)
CC1(c2ccccc2)NC(=O)N(CC(=O)Nc2ccc3c(c2)OCO3)C1=O (configuration not stated)	none
COc1ccc(C(=O)N/N=C/c2ccc(OC)c(OS(=O)(=O)c3ccccc3)c2)cc1	DT40 TDP1 no CPT 16µM
COc1ccc(-c2cnnc(N/N=C/c3c(C)nn(-c4ccccc4)c3Cl)n2)cc1	DT40 TDP1 no CPT 5.2µM, DT40 TDP1 CPT 3.7µM
O=C(O)C1CCC(c2ccc(-c3ccccc3)cc2)CC1 (configuration not stated)	none
OC(c1ccc(OCc2ccccc2)cc1)c1nnc(-c2ccccc2)o1 (configuration not stated)	DT40 TDP1 no CPT 16µM, VP16 counter inconclusive, DT40 TDP1 CPT 21µM
O=C(CSC1=Nc2ccccc2C2=NC(Cc3c[nH]c4ccccc34)C(=O)N12)NC1CCCCC1 (configuration not stated)	none
Cc1c(C(=O)OCCOc2ccccc2)[nH]c2c1C(=O)CC(c1ccccc1)C2 (configuration not stated)	DT40 TDP1 no CPT 0.146µM, DT40 TDP1 CPT 0.231µM (no result: RORg inh, VP16 counter)
COc1cccc(NC(=O)CCN2CCN(c3ccccc3)CC2)c1	DT40 TDP1 no CPT 10µM, DT40 TDP1 CPT inconclusive (no result: RORg inh, TDP1 inh, VP16 counter)
CN(CC(=O)Nc1ccc(F)c(Cl)c1)S(=O)(=O)c1cccc2nsnc12	DT40 TDP1 no CPT 18.4µM, DT40 TDP1 CPT 20.6µM
O=C1CCCC/C=C\C[C@H](CC(=O)N(CCO)Cc2ccccc2)C(=O)N[C@@H](c2ccccc2)CO1	DT40 TDP1 CPT inconclusive (no result: RORg inh, VP16 counter)
COC(=O)c1nn(-c2nc(-c3cccc(OC)c3)cc(C(F)(F)F)n2)cc1[N+](=O)[O-]	none
O=C(c1ccccc1OCc1ccc(Cl)cc1)N1CCN(c2ccccn2)CC1	DT40 TDP1 no CPT inconclusive, DT40 TDP1 CPT 23µM (no result: RORg inh, VP16 counter)
Cc1ccc(-c2csc3nc(SCC(=O)N(C)C)n(Cc4ccccc4)c(=O)c23)cc1	DT40 TDP1 no CPT 13µM, DT40 TDP1 CPT 12µM
CC(=O)Nc1cccc(Oc2nc(NCC3CC3)nc3ccsc23)c1	DT40 TDP1 no CPT 21µM, DT40 TDP1 CPT 16µM (no result: RORg inh, TDP1 inh, VP16 counter)
COc1ccc(CNc2oc(-c3ccccc3)nc2C#N)cc1	RORg inh inconclusive
O=C(Nc1cccc(Cl)c1)C(Cc1ccccc1)n1cccc1 (configuration not stated)	DT40 TDP1 no CPT 18µM, DT40 TDP1 CPT 23µM (no result: RORg inh, VP16 counter)
COc1ccc(CNC(=O)C2CCCN(c3nn4c(=O)cc(C)nc4s3)C2)cc1 (configuration not stated)	none
COc1cc(CNCCSc2nnnn2C)cc(Br)c1OCc1ccc(F)cc1	DT40 TDP1 no CPT 26µM, VP16 counter inconclusive, DT40 TDP1 CPT inconclusive
COc1ccc(-c2noc(-c3cc(-c4ccc(F)cc4)n[nH]3)n2)cc1	DT40 TDP1 no CPT inconclusive, DT40 TDP1 CPT 6.5µM (no result: RORg inh, VP16 counter)
Clc1ccc2[nH]c3c(NCCN4CCOCC4)ncnc3c2c1	DT40 TDP1 no CPT inconclusive (no result: VP16 counter)
CCN1C(=NCc2cc(OC)c(OC)c(OC)c2)N[C@@H](c2cccc(C(F)(F)F)c2)C(C(=O)OC)=C1C	DT40 TDP1 CPT inconclusive
CCc1ccc(Nc2nc(N3CCOCC3)nc(N3CCOCC3)n2)cc1	DT40 TDP1 no CPT inconclusive, DT40 TDP1 CPT inconclusive
COc1ccc(CN(C)C(=O)C2CSC3(C)CCC(=O)N23)cc1OC (configuration not stated)	none (no result: RORg inh, VP16 counter)
O=C(Nc1ccc2c(c1)OCO2)c1c[nH]c(=O)n(-c2ccc(F)cc2)c1=O	none
COc1ccc(NC(=O)c2ccc(-n3c(C)ccc3C)cc2)c(OC)c1	DT40 TDP1 no CPT inconclusive, DT40 TDP1 CPT inconclusive
CC(Nc1nc(-c2ccccc2O)nc2ccccc12)c1ccccc1 (configuration not stated)	DT40 TDP1 no CPT inconclusive, DT40 TDP1 CPT inconclusive
Cc1oc(-c2ccc(Cl)cc2)nc1CS(=O)CC(=O)N1CCN(c2cccc(C(F)(F)F)c2)CC1 (configuration not stated)	DT40 TDP1 no CPT 21µM, DT40 TDP1 CPT 15µM (no result: RORg inh, VP16 counter)
COc1ccc2c(c1)Cc1sc(NC(=O)c3ccco3)nc1-2	DT40 TDP1 no CPT inconclusive, VP16 counter inconclusive, DT40 TDP1 CPT inconclusive
Cc1c(C(=O)/C=C/N(C)C)nnn1-c1ccc(Cl)cc1C#N	none
Cc1ccc2c(cnn2C(=O)CCC(=O)NCc2ccccc2Cl)c1	none (no result: TDP1 inh)
COC(=O)c1ccc(N2CCN(C)CC2)c(NC(=O)COc2ccccc2)c1	none (no result: TDP1 inh)
CC(=O)Nc1ccc(CNc2nc(NCC3CC3)nc3ccsc23)cc1	DT40 TDP1 no CPT inconclusive, DT40 TDP1 CPT 18µM (no result: RORg inh, TDP1 inh, VP16 counter)
Cc1cccc(NS(=O)(=O)c2ccc(NC(=O)CN(c3cc([N+](=O)[O-])ccc3C)S(C)(=O)=O)cc2)c1	DT40 TDP1 no CPT inconclusive, VP16 counter inconclusive, DT40 TDP1 CPT 16µM
COc1ccccc1C(=O)NCC(=O)NC(C)CCc1ccccc1 (configuration not stated)	RORg inh 6.3µM, VP16 counter 14µM
CCN(CC(=O)NCc1cccs1)C(=O)c1cccc(S(=O)(=O)N(CC)c2ccccc2)c1	DT40 TDP1 no CPT 23.1µM, DT40 TDP1 CPT inconclusive (no result: RORg inh, TDP1 inh, VP16 counter)
Cc1cc2nc(N3CCN(C(=O)c4ccco4)CC3)sc2cc1C	DT40 TDP1 no CPT 21µM, DT40 TDP1 CPT inconclusive (no result: RORg inh, VP16 counter)
CC12CCC(=O)N1C(C(=O)Nc1cc(C(F)(F)F)ccc1N1CCOCC1)CS2 (configuration not stated)	DT40 TDP1 CPT inconclusive (no result: RORg inh, TDP1 inh, VP16 counter)
COc1cc(-c2nc(Cn3nnc(C(=O)Nc4ccccc4)c3C)c(C)o2)cc(OC)c1OC	DT40 TDP1 no CPT 26µM, DT40 TDP1 CPT inconclusive (no result: RORg inh, VP16 counter)
CCc1nc(N)nc(N)c1-c1ccc(Cl)c(N=[N+]=[N-])c1	DT40 TDP1 no CPT 1.8µM, DT40 TDP1 CPT 5.2µM (no result: RORg inh, TDP1 inh, VP16 counter)
N#Cc1ccccc1NC(=S)NC(=O)c1cccs1	DT40 TDP1 no CPT inconclusive, DT40 TDP1 CPT inconclusive
Cc1ccc(C)c(C(C)NC(=S)NCc2ccc(F)cc2)c1 (configuration not stated)	RORg inh 5µM, DT40 TDP1 no CPT inconclusive, VP16 counter 1.4µM, DT40 TDP1 CPT 23µM
Cc1ccc(S(=O)(=O)N2CC(C(=O)O)Oc3ccccc32)cc1 (configuration not stated)	none (no result: TDP1 inh)
COc1cc(OC)c(NC(=O)Cn2c(SCc3ccccc3F)nc3cccnc32)cc1Cl	none (no result: RORg inh, VP16 counter)
O=C(CCCCCn1c(=S)[nH]c2ccc(N3CCOCC3)cc2c1=O)NCc1cccc(Cl)c1	RORg inh 10µM
